The entries come from a sample that favours hits as a whole.
TDP-43 tox inh – TDP-43 toxicity inhibition in yeast; yeast TDP-43 toxicity rescue, BacTiter-Glo growth, 24 h; Potency, µM (highest dose often 46.1 µM), actives largely listed as activators; actives 0.45% (n = 45,000); AID 1347073; active = well fitted activation curve with a large enough effect; note: nearly all actives have a fitted effect of over 55% in size
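TDP-43-expressing yeast, pregrown in raffinose, seeded at OD600 0.02 in galactose medium with compound for 24 hr at 30 deg C. Growth read by BacTiter-Glo luminescence, so rescue of toxicity appears as activation.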
Each line names hits and unclear results; the compound was inactive in the other large screens.

COc1ccc(Cl)cc1S(=O)(=O)N1CCCC(C(=O)N2CCOCC2)C1 (stereo not given)	none
O=C(CSc1nc2cc(Cl)ccc2s1)NCc1ccc2c(c1)OCO2	none
CCOc1ccccc1C(=O)N(Cc1ccc(N(C)C)cc1)Cc1ccco1	none
CC(=O)c1cc(C#N)c(N(C)Cc2ccccc2)nc1C	none
O=C(O)CCn1c(=O)c2cccn2c2cccnc21	none
CC(C)CCSc1nnc2n(-c3ccccc3)c(=O)c3c4c(sc3n12)CC(C)CC4 (stereo not given)	none
Cc1cc(C)c(C#N)c(SCC(O)COc2ccc(Br)cc2)n1 (stereo not given)	TDP-43 tox inh 13µM
Cc1ccc(C(=O)Nc2cc3c(cc2C)n(C)c(=O)c(=O)n3C)cc1	none
O=C(Nc1nnc([C@@H]2C[C@H](O)[C@@H](CO)O2)s1)Nc1cccc(Cl)c1Cl	none
COc1cccc(Nc2nnc(-c3cc4ccc(O)cc4oc3=O)s2)c1	none
CC1CCC(NC(=O)C2(C)Cc3ccccc3C(=O)N2Cc2ccc(F)cc2)CC1 (stereo not given)	none
CN1CCN(S(=O)(=O)c2ccc(NCc3ccc4c(c3)OCO4)nc2)CC1	none
COc1ccc(Br)cc1CNC(=O)C(C)n1nc(C)n2c(cc3occc32)c1=O (stereo not given)	none
O=C(COC(=O)CCC(=O)c1ccc(Cl)cc1)NCc1ccc(F)cc1	none
COc1ccc(/C=N/NC(=O)Cn2cnc3c2c(=O)n(C)c(=O)n3C)cc1	none
CCCCN(CCCC)CC(O)COc1ccc(Br)cc1 (stereo not given)	none
CC(C)CC(=O)NC(=S)NNC(=O)c1ccc([N+](=O)[O-])cc1	TDP-43 tox inh 11µM
COc1ccc(C(=O)NNC(=O)c2ccccc2[N+](=O)[O-])cc1	none
O=c1c2sccc2n(Cc2cc(=O)n3cc(Cl)ccc3n2)c(=O)n1-c1ccccc1	none
COc1cccc(NC(=O)C2CCCN(c3nnc(-n4c(C)ccc4C)s3)C2)c1 (stereo not given)	none
Cc1ccc(NC(=O)C2CCCN2S(=O)(=O)c2ccc3c(c2)n(C)c(=O)c(=O)n3C)cc1 (stereo not given)	none
COc1ccc(OC)c(CCNC(=O)C2=C(C)C(=O)OC23CCC(C)CC3)c1 (stereo not given)	none
Cc1ccc2c(COC(=O)c3ccccc3Cl)cc(=O)oc2c1	none
COc1ccccc1N1CCN(c2cnccn2)CC1	none
COc1cc(CNCc2ccco2)cc(OC)c1O	none
CC(C)c1ccc(/C=C/C(=O)NCCC2=CCCCC2)cc1	none
O=C(NCCc1ccccc1)c1ccc(-c2cccnc2)c2ccoc12	none
CC1CCN(C(=O)CSc2nnc(-c3cccnc3)o2)CC1	none
CC(CCc1ccccc1)N(C)CC(O)c1cccc([N+](=O)[O-])c1 (stereo not given)	none
COCCCN1C(=O)c2ccccc2CC1(C)C(=O)NC1CCCCC1 (stereo not given)	none
Cc1ccc(C(O)c2ncc(-c3ccc4ccccc4c3)[nH]2)c(C)c1 (stereo not given)	none
COc1ccc(N2CCN(c3oc(/C=C/c4ccccc4OC)nc3C#N)CC2)cc1	none
Cc1ccc(CN(C(=O)COc2ccc(C(C)(C)C)cc2)C2CCS(=O)(=O)C2)o1 (stereo not given)	none
Cn1c(=O)c2c(ncn2CCOc2ccc(Br)cc2)n(C)c1=O	TDP-43 tox inh 11µM
COc1ccccc1NC(=O)C1CCN(S(=O)(=O)c2cccc3nonc23)CC1	none
COc1ccccc1N1CCN(C(=O)c2ccc3[nH]c4c(c3c2)CCCC4)CC1	TDP-43 tox inh 18µM
CCOc1ccc(NC(=S)NCc2nc3ccccc3[nH]2)cc1	none
NC(=S)N/N=C/c1ccc(-c2ccc(Cl)c(Cl)c2)o1	TDP-43 tox inh 11µM
O=C(NCc1cccc(Cl)c1)c1ccc(-c2cccnc2)c2ccoc12	TDP-43 tox inh 14µM
CC(C)CNC(=O)COc1ccccc1[N+](=O)[O-]	none
O=[N+]([O-])c1ccccc1S(=O)(=O)NCc1ccco1	none
O=C(C1CCCN(S(=O)(=O)c2cc(Cl)ccc2Cl)C1)N1CCCC1 (stereo not given)	TDP-43 tox inh 14µM
S=C(Nc1ccc(Cl)cc1)c1nc2ccccc2[nH]1	TDP-43 tox inh 10µM
COc1cccc2c1O/C(=N\O)C(C(=O)Nc1cccc(C)c1C)C2 (stereo not given)	none
Cc1ccsc1CN(C(=O)c1ccc(OCC(C)C)cc1)C1CCS(=O)(=O)C1 (stereo not given)	none
COc1ccc(C(CC(=O)Nc2ccc(C(C)=O)cc2)N2Cc3ccccc3C2=O)cc1 (stereo not given)	none
Cc1sc(-n2cccc2)c(C(C)NC(=O)Nc2cccc(C(F)(F)F)c2)c1C (stereo not given)	none
O=C(COC(=O)CCSc1ccc(Cl)cc1)Nc1ccc(F)cc1	TDP-43 tox inh 11µM
Cc1ccc(S(=O)(=O)N2CCCC2C(=O)Nc2ccc(Br)cc2)cc1 (stereo not given)	TDP-43 tox inh 13µM
C/C(=C\C(=S)Nc1ccccc1)Nc1ccc2ccccc2c1	TDP-43 tox inh 14µM
COc1ccc(S(=O)(=O)Nc2cc(C(=O)NCCCN3CCOCC3)ccc2N2CCOCC2)cc1	none
CC(C)C(=O)Nc1nc2ccc(S(C)(=O)=O)cc2s1	none
Cc1cccc(-c2nc3cc(NC(=O)c4ccc(OCC(C)C)cc4)ccc3o2)c1	none
O=c1[nH]cnc2c1nc(NCc1ccccc1)n2C1O[C@@H](CO)[C@H](O)[C@@H]1O (stereo not given in full)	none
CC(NC(=O)/C=C/c1ccc(Br)cc1)c1ccccc1 (stereo not given)	none
CC(=O)c1cccc(NC(=O)Cn2cnc3c2c(=O)n(C)c(=O)n3C)c1	none
COC(=O)c1ccc(NC(=O)Cn2cnc3c2c(=O)n(C)c(=O)n3C)cc1	none
N#Cc1ccccc1Cn1c(=O)n(-c2cccc(C(F)(F)F)c2)c(=O)c2sccc21	none
NC(=S)N/N=C/c1ccc(-c2ccc(SC(F)F)cc2)o1	none
Cc1ccc(C)c(N2N=C(C(=O)Nc3cccc(S(=O)(=O)N4CCCCC4)c3)CCC2=O)c1	none
CCc1sc(C(=O)Nc2ccc3nc(C)sc3c2)cc1C	TDP-43 tox inh 11µM
O=C(C1CCCN(S(=O)(=O)c2ccc(Cl)cc2)C1)N1CCCC1 (stereo not given)	none
O=C(Nc1cc(Cl)ccc1Cl)C1Cc2ccccc2O/C1=N\O (stereo not given)	TDP-43 tox inh 11µM
COc1ccccc1CC(=O)Nc1nc(-c2ccc(F)c(F)c2)cs1	TDP-43 tox inh 13µM
Cc1cc(/C=C(\C#N)C(=O)N2CCCCC2)cc(C)c1O	none
Cc1ccc(NC(=O)CCCN2C(=O)COc3ccc(C)cc32)c(Cl)c1	none
Cc1cccc(NC(=O)Cn2c(=O)oc3cc(S(=O)(=O)N4CCCCCC4)ccc32)c1	none
COc1ccc(-c2csc3ncnc(N4CCN(c5ccccc5OC)CC4)c23)cc1	TDP-43 tox inh 14µM
C=CCNC(=O)Nc1ccc2nc(C)sc2c1	none
CCCSc1ncc(Cl)c(C(=O)N2CCN(c3cccc(Cl)c3)CC2)n1	none
CC(NC(=O)OCc1ccccc1)C(=O)Oc1cc2oc(=O)cc(-c3ccccc3)c2cc1Cl (stereo not given)	TDP-43 tox inh 4.5µM
N#C/C(=C\c1ccccc1)C(=O)N1CCN(c2ccccc2F)CC1	none
CC(C)=CCn1c2ccc(NC(=O)NCc3ccc(F)cc3)cc2c(=O)n1C	none
COC(=O)c1cc(OC)c(OC)cc1NC(=O)c1ccc(Br)o1	none
COc1ccc(Cl)cc1NC(=S)NN1CCOCC1	none
CCN(CC)CCNC(=O)Nc1ccc2c(c1)N(Cc1ccccc1)C(=O)c1ccccc1S2	none
COc1ccc2nc(NC(=O)Nc3ccccc3OC)sc2c1	none
COc1ccc(C(=O)NC(=S)N2CCCCC2)cc1[N+](=O)[O-]	none
O=C(COc1ccc2ccccc2c1)NNC(=O)C(=O)Nc1ccccc1	none
CCN(CC)S(=O)(=O)c1ccc(NC(=O)CSc2ncnc3ccccc23)cc1	TDP-43 tox inh 22µM
NS(=O)(=O)c1ccc(CCNC(=O)CSc2ncnc3ccccc23)cc1	none
Brc1ccc(CSc2nnc(-c3cccnc3)o2)cc1	TDP-43 tox inh 13µM
CCc1ccc(OCCCSc2nc(-c3ccc(C(C)(C)C)cc3)nc3cc(=O)[nH]n23)cc1	none

Assay outcomes (PubChem)
